Reference: PubChem BioAssay (NCI)
Several values for one entry are separate records, joined by “and”; a condition that tells them apart may be missing. Equal entries are not always repeated. About 83,000 compounds went through this panel and 20% of them were active in at least one assay; those are over-represented in the sample as a whole.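 Testing used 96-well plates and a 48-hour single-concentration exposure. Example: -40 means 40% of the starting cells died.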 Values without a mark were called inactive. Activity calls are given as the source filed them. Rule for the calls: active = growth percent below 10; inactive = the rest.

Key:
Test in all cases: NCI-60 one-dose screen, 48 h (100 = growth as untreated, 0 = no growth, -100 = all killed)
Conditions in all cases: 10 µM unless noted
DU-145 prostate = system: DU-145 prostate
K-562 leukemia = system: K-562 leukemia
MALME-3M melanoma = system: MALME-3M melanoma
MDA-MB-231 breast = system: MDA-MB-231 breast
RXF 393 renal = system: RXF 393 renal
SF-268 CNS = system: SF-268 CNS
SF-295 CNS = system: SF-295 CNS
SF-539 CNS = system: SF-539 CNS
UACC-257 melanoma = system: UACC-257 melanoma
M14 melanoma = system: M14 melanoma

SMILES | growth (DU-145 prostate) | growth (K-562 leukemia) | growth (MALME-3M melanoma) | growth (MDA-MB-231 breast) | growth (RXF 393 renal) | growth (SF-268 CNS) | growth (SF-295 CNS) | growth (SF-539 CNS) | growth (UACC-257 melanoma) | growth (M14 melanoma)
Nc1cc2ccccc2c(=O)n1NC(=O)c1ccc(Br)cc1 | 109% | 101% | 89.7% | 66.8% | 112% | 89.8% | 103% | 67.5% | 104% | 91.7%
Clc1ccc(Nc2nnc(-c3c[nH]c4ccccc34)o2)cc1 | 91% | 32% | 78.8% | 65.1% | 90.2% | 68.6% | 68.6% | 66.5% | 84.4% | 80.9%
N/C(=N\c1nc2ccccc2s1)NC(=O)Nc1ccccc1[N+](=O)[O-] | 1.45% (active) | 10.6% | 44.6% | -1.5% (active) | 36.4% | 23% | 1.71% (active) | -41.1% (active) | 60.1% | 16.3%
Cc1cc(C(NC(=O)CCCCCNc2cccc3c2C(=O)N(C2CCC(=O)CC2=O)C3=O)c2cccc(N(C)C)c2)c(O)c2ncccc12 (stereo unspecified) | 27.5% | 9.86% (active) | -11.8% (active) | -22.2% (active) | 32.1% | 20.5% | 2.01% (active) | 1.5% (active) | 1.91% (active) | -26.5% (active)
O=C(CSc1nc2sc3c(c2c(=O)n1-c1ccc(Cl)cc1)CCCC3)NNC(=O)c1ccc(Br)cc1 | 97.4% | 55.5% | 69.2% | 25.6% | 76% | 84.9% | 84.1% | -29.5% (active) | 98.6% | 71.9%
C=CC(=O)Nc1ccc(C(=O)/C=C/c2ccc(N(C)C)cc2)c(O)c1 | 7.83% (active) | 12% | 3.17% (active) | 26.9% | -63.8% (active) | 21.5% | 13.1% | -21.8% (active) | 0.649% (active) | -5.06% (active)
O=C(Nc1ccc(-c2ccc3c(c2)NC(=O)/C3=C\c2ccc[nH]2)cc1)Nc1ccc(Cl)c(C(F)(F)F)c1 | 44.1% | 15.2% | 64.4% | 72.2% | 42.3% | 46.3% | 38.4% | 44.2% | 24.5% | 54.8%
CC(=O)Nc1cccc(-n2c(COc3ccc(I)cc3)nc3ccccc32)c1 | 99.4% and 101% | 67.5% and 104% | 86.9% and 106% | 70.7% and 109% | 80.7% and 107% | 81% and 99.1% | 79.1% and 101% | 84.5% and 107% | 112% and 106% | 102% and 115%
CCC(=O)c1c2c(c3ccc4c5ccccc5ccc4n13)C(=O)c1ccccc1C2=O | 20.3% | 96.7% | -87.5% (active) | 83% | 109% | 95.4% | 65.8% | 77.8% | 71.6% | 24.6%
Cc1cc(=O)oc2cc(OCC(O)CNN3C(=O)c4cccc5c(N6CCN(C)CC6)ccc(c45)C3=O)ccc12 (stereo unspecified) | 96.6% | 80.4% | 14.5% | 89.3% | 82.3% | 91.4% | 108% | 81.2% | 72.9% | 89.7%
NC(=Nc1ccc(OCCCCCCCCn2cnnn2)cc1)c1ccccc1 | – | 15.4% | 46.3% | 11.8% | – | 38.8% | – | – | 49.7% | 18.1%
CN(C(=O)CN1C(=O)/C(=C/c2ccco2)SC1=S)C1CCS(=O)(=O)C1 (stereo unspecified) | 103% | 85.1% | 97.1% | 108% | 108% | 93.9% | 104% | 104% | 96.4% | 94.6%
C/C(=N/O)c1ccc(NC(=O)CSc2nnc(-c3ccc4nc(-c5ccc(Cl)cc5)[nH]c4c3)o2)cc1 | 44.3% | 19.4% | -4.58% (active) | 36% | -40.6% (active) | 70.8% | 97.6% | 43% | 97.4% | 22.2%
Cc1ccc(C(=O)Nc2ccc(-n3ccnc3)c(C(F)(F)F)c2)cc1C#Cc1cnc2cccnn12 | 40.7% | 4.76% (active) | -14% (active) | -15.5% (active) | -20% (active) | 45.4% | 21.8% | -40.9% (active) | 8.92% (active) | 1.02% (active)
Cc1cc(N=C(N)c2ccccc2)ccc1OCCCCCCCCn1ccnc1 | – | 12.4% | -77.2% (active) | – | – | -12.2% (active) | – | – | -2.36% (active) | -17.5% (active)
C[C@H](NC(=O)c1ccc2c(-c3ccc(C(F)(F)F)cc3)cccc2c1)c1ccccn1 | 56.4% | 20.6% | 67% | 59.9% | 13% | 58.9% | 32.5% | 62.3% | 64.3% | 40.7%
Nc1nn2c(-c3cc4cc(Br)ccc4oc3=O)ccnc2c1N=Nc1ccccc1 | 37.1% | 83.2% | 26.2% | -36.8% (active) | -53% (active) | -28.4% (active) | 9.13% (active) | -84.4% (active) | 61.8% | 74.9%
Nc1cc2ccccc2c(=O)n1NC(=O)c1ccccc1 | 104% | 97.6% | 84.4% | 87% | 104% | 95.9% | 90.6% | 93.7% | 104% | 100%
O=C1NC(=NC23CC4CC(CC(C4)C2)C3)N/C1=C\c1ccc2ncccc2c1 | 3.46% (active) | 11% | 2.17% (active) | -14% (active) | -4.92% (active) | 35.2% | -29.6% (active) | 2.08% (active) | 50.6% | 45.9%
O=C1CC(c2ccc(I)cc2)OC2C=Cc3ccccc3C12 (stereo unspecified) | 106% | 102% | 94.3% | 97.6% | 107% | 114% | 99.9% | 106% | 113% | 108%
CN1C(=O)C2(C(C#N)=C(c3ccc(Cl)cc3)Nc3c2c(-c2ccccc2)nn3-c2ccccc2)c2ccccc21 (stereo unspecified) | 93.6% | 40.8% | 78.9% | 46.1% | 77% | 93.5% | 77.4% | -85.3% (active) | 112% | 77.2%
Cc1ccc(C(=O)Nc2cc(-c3ccccc3)cc(C(F)(F)F)c2)cc1C#Cc1cnc2cccnn12 | 84.8% | 5.94% (active) | 39% | 57.3% | 73.7% | 91.9% | 68% | 63.8% | 65.8% | 36.8%
